Compounds without any hit were thinned out: in the full panel of roughly 79,000, 15% have a hit. Unmarked numbers belong to inactive results. Activity calls are given as the source filed them. Cut-off read from the data, not from the text of the source: active = growth inhibition above about 70%; inactive = the rest.
Experiments:
[1] = NCI Yeast Anticancer Drug Screen. Data for the rad50 strain (AID 155);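 note: 0% = growth of vehicle-only cultures of the same strain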; conditions: S. cerevisiae rad50 strain growth inhibition; at 50.0 µM; hits give high values
In short: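 Readout: growth inhibition relative to vehicle-treated cultures. Compound exposure was carried out in a genetically defined yeast strain deficient in DNA damage repair.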

[2] = NCI Yeast Anticancer Drug Screen. Data for the mec2-1 strain (AID 157); conditions: S. cerevisiae mec2-1 strain, at 50.0 µM, hits give high values
In short: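 Yeast mec2-1 mutant treated with compound. Readout: growth inhibition vs vehicle controls.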

[3] = NCI Yeast Anticancer Drug Screen. Data for the sgs1 mgt1 strain (AID 161);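 note: 0% = growth of cultures given vehicle only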; conditions: S. cerevisiae sgs1 mgt1 strain, at 50.0 µM, hits give high values
In short: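 Mutant yeast exposed to compound; growth scored against vehicle-only wells.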

[4] = NCI Yeast Anticancer Drug Screen. Data for the cln2 rad14 strain (AID 165);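 note: 0% = growth equal to vehicle treated cultures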; conditions: S. cerevisiae cln2 rad14 strain, at 50.0 µM, hits give high values
In short: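 cln2 rad14 yeast strain; compound exposure; growth inhibition read vs vehicle controls.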

[5] = NCI Yeast Anticancer Drug Screen. Data for the bub3 strain (AID 167); conditions: S. cerevisiae bub3 mutant strain, at 50.0 µM, hits give high values
In short: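 Readout: yeast growth inhibition, expressed relative to vehicle-only wells. The test organism is a mutant strain from a panel with lesions in DNA repair or checkpoint genes.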

[6] = NCI Yeast Anticancer Drug Screen. Data for the mlh1 rad18 strain (AID 175); conditions: S. cerevisiae mlh1 rad18 strain growth inhibition; at 50.0 µM; hits give high values
In short: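 Yeast w/ defined DNA-repair lesions; compound exposure; growth vs vehicle controls → % inhibition.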

| SMILES | growth inhibition [1] | growth inhibition [2] | growth inhibition [3] | growth inhibition [4] | growth inhibition [5] | growth inhibition [6] |
| --- | --- | --- | --- | --- | --- | --- |
| O=C1CCC(c2ccccc2)(C2CCN(Cc3ccc(F)cc3)CC2)C(=O)N1 (stereo unspecified) | -8.55% | 4.85% | -5.85% | -14.8% | 3.45% | 4.8% |
| CC(C)C/C(=N\NC(N)=O)C1=CCCCC1 | 10.8% | 4.2% | -1.15% | -40.5% | -0.1% | 11.7% |
| O=C(Cc1cc2ccccc2[nH]c1=O)Nc1ccccc1 | 9.55% | -7.2% | 6.75% | -27% | -2.2% | -5.55% |
| Cn1c(SCc2ccc(F)cc2)nnc1C12CC3CC(CC(C3)C1)C2 | -32.2% | -12.2% | -22.6% | -1.95% | -17.4% | -48.1% |
| O=C(CC(C(=O)c1ccsc1)c1cccs1)c1ccsc1 (stereo unspecified) | -11.2% | -19.2% | 18.6% | 24.5% | 28.9% | 3% |
| CN(C)c1ccc(/C=C(\C#N)C(=O)c2ccccc2)cc1 | -9.8% | 8.25% | 8.9% | -7.15% | 6.85% | 22.9% |
| COC(=O)Cc1ccccc1C(c1ccccc1)c1ccccc1 | -1.85% | -0.4% | 9.7% | 6.7% | 13.8% | -0.65% |
| COC(=O)[C@]1(C)OP(OC)(OC)(OC)O[C@]1(C)C(=O)OC | -3.4% | -10.2% | 3.25% | -40.5% | -2.15% | -1.6% |
| COc1ccc(C(=O)C(C(=O)C(=O)NCCCNC(=O)C(=O)C(C(=O)c2ccc(OC)cc2)c2ccc(OC)cc2)c2ccc(OC)cc2)cc1 (stereo unspecified) | -11.9% | -25.6% | -7.1% | 13.8% | -9.25% | -10.7% |
| CC(=O)Oc1ccc2c(-c3ccccc3)c(Oc3ccc(Cl)cc3)c(=O)oc2c1 | -4.2% | -5.05% | -3.7% | -16.1% | 3.3% | 4.35% |
| Cc1cc(Br)cc(C)c1NC(=O)C(=O)C1C(=O)C(CC2C(=O)c3ccccc3C2=O)C(=O)CC1(C)C (stereo unspecified) | 36.1% | 22.9% | 0.75% | -5.7% | 4.35% | 16.4% |
| O=C(O)CSc1ccn(Cc2ccccc2)c1 | -8.15% | -18.5% | -43.1% | -22.8% | -56.8% | -22.6% |
| C(=N\N=C\c1ccccc1)/c1ccccc1 | 14.7% | 4.65% | 3.5% | -52.5% | -1.15% | 16.6% |
| CCOC(=O)C1CN(CCc2ccccc2)CCC1=O (stereo unspecified) | 30.9% | -8.65% | 32.1% | 16.5% | 42.8% | 31.8% |
| CC1(C)N=C(N)N=C(N)N1c1ccc(CCCCc2ccccc2)cc1 | 99.6% (active) | 99.7% (active) | 99.8% (active) | 99.3% (active) | 50% | 46.1% |
| COc1c(O)ccc(/C=N/NC(=S)NCOCCOC(C)=O)c1OC | 0.85% | -3.8% | 1.7% | 21.9% | 9.95% | -10.6% |
| Clc1ccc(C(Cl)(Cl)C(Cl)(Cl)Cl)cc1 | 6.65% | 40.4% | -2.15% | -61.2% | 40% | 44.1% |
| Cc1ccc(-c2nnc(CCCCCCCCc3nnc(-c4ccc(C)cc4O)n3N)n2N)c(O)c1 | 9.2% | -21.9% | 3.75% | 7.5% | 1.75% | 0.5% |
| COCCC(N)C(=O)O (stereo unspecified) | 6% | -13.3% | -15% | -22.8% | -11.6% | 2.65% |
| c1ccc([Si](c2ccccc2)(c2cccs2)c2cccs2)cc1 | -8.35% | 6.35% | 12.5% | 7.85% | 3.6% | 26% |
| CN(C)Cc1cc(CN(C)C)cc(CN(C)C)c1 | 0.3% | 15.8% | 3.45% | -22.9% | -11.2% | -19.8% |

| SMILES | growth inhibition [1] | growth inhibition [2] | growth inhibition [3] | growth inhibition [4] | growth inhibition [5] | growth inhibition [6] |
| --- | --- | --- | --- | --- | --- | --- |
| Cc1ccc(S(=O)(=O)OC2CCC(C(C)(C)C)C(Cl)C2)cc1 (stereo unspecified) | -8% | 8.3% | 3.2% | 9.55% | 3.35% | -6.75% |
| O=c1[nH]/c(=C/c2ccc3c(c2)OCO3)c(=O)[nH]/c1=C/c1ccc2c(c1)OCO2 | -24.2% | -20% | -22.8% | -13% | -34.4% | 20.2% |
| Cc1ccsc1C(=O)c1ccccc1[N+](=O)[O-] | -3.65% | -13.3% | -6.7% | -20.8% | -7.35% | 6.25% |
| N#CC(c1ccccc1)N(CCc1ccccc1)C(=O)Oc1ccccc1 (stereo unspecified) | -14.6% | -19.6% | -8.3% | -18.2% | -40.3% | -30.9% |
| Cc1cccc(C)c1C1=NCCN1 | 3.55% | -8.95% | -8.95% | -39.2% | -16.8% | 1.65% |
| O=C(CCc1ccccc1)NC(=S)Nc1cccc([N+](=O)[O-])c1 | -1.75% | 25.9% | 53.5% | -13.8% | 52.2% | 86% (active) |
| O=C(O)C(CSC(c1ccccc1)(c1ccccc1)c1ccccc1)NSc1ccccc1[N+](=O)[O-] (stereo unspecified) | 96.2% (active) | 97.2% (active) | 97.7% (active) | 96.5% (active) | 95.6% (active) | 97.8% (active) |
| O=C1c2ccccc2C(=O)c2cc(C[n+]3ccccc3C3OCCO3)ccc21 | 19% | 7.2% | 42.2% | 15.8% | -0.8% | 2.55% |
| O=C1C=C2SCCN2C(=O)C1 | -5.9% | -33.8% | -9.15% | -2.85% | -5.85% | 14.9% |
| COP(=O)(OC)C(NC(=O)C(F)(F)F)(c1ccccc1)C(F)(F)F (stereo unspecified) | -28.1% | -7.25% | -37.2% | -8% | -16.9% | -28.7% |
| CCCCCCCCN1N=CC(CC)C1CCC (stereo unspecified) | 3.15% | -11.8% | 6.5% | 11.3% | -0.8% | 1.45% |
| CC(=O)c1ccncc1 | -38.2% | -0.7% | 6.65% | -27.4% | -1.6% | 20.6% |
| Cc1cc(S(=O)(=O)Nc2nc(N)n(C)n2)c(S)cc1Cl | -19.1% | -18.3% | -3.3% | -3.1% | -29.2% | -1.85% |
| N#C/C(=C\NC(N)=S)c1nc2ccccc2s1 | -18.1% | 7.15% | -15.8% | 24.8% | -4.25% | -11.7% |
| COc1ccc(C(C#N)C(=O)C(=O)Nc2ccc(Cl)cc2C)cc1OC (stereo unspecified) | -19.9% | 17.9% | 24.6% | -14.2% | 2.65% | 16.9% |
| CNc1ncnc2n[nH]nc12 | -10.7% | -0.35% | -12.1% | -23% | -11.6% | 3.45% |
| Cc1nnnn1-c1ccc2ccccc2c1 | -24.8% | -24% | -6.8% | -20.6% | -0.05% | 4.45% |
| COc1ccc2c(c1)c1ccc3c(c1n2C)C(=O)C=CC3=O | 8.4% | -1.6% | 43% | 11% | 4.8% | 15.7% |
| O=c1cccc(CCc2ccccc2)[nH]1 | -8.85% | -9.35% | -9.6% | 0.6% | -0.55% | -16.4% |
| CC1COC(C(=O)O)(c2ccccc2)O1 (stereo unspecified) | -1.05% | -3.55% | -2.1% | -17.6% | -0.35% | 6.7% |

Source: PubChem BioAssay (NCI)
